Source: PubChem BioAssay (NCI)
The panel holds about 79,000 compounds, 15% with a hit somewhere; the sample as a whole holds those more often. Active and inactive are the calls of the source. Cut-off read from the data, not from the text of the source: active = growth inhibition above about 70%; inactive = the rest.

Tests used:
[1] = NCI Yeast Anticancer Drug Screen. Data for the rad50 strain (AID 155);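 note: 0% = growth of vehicle-only cultures of the same strain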; conditions: S. cerevisiae rad50 strain growth inhibition, active compounds read high
Summary of the method: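 Yeast carrying a defined DNA repair defect were exposed to test compounds, and growth was compared with vehicle-treated controls to give percent inhibition.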

[2] = NCI Yeast Anticancer Drug Screen. Data for the mec2-1 strain (AID 157); conditions: S. cerevisiae mec2-1 strain, active compounds read high
Summary of the method: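 Growth inhibition is read against vehicle-treated controls after compound exposure of the mec2-1 yeast strain, which is defective in DNA damage repair or cell cycle control.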

[3] = NCI Yeast Anticancer Drug Screen. Data for the sgs1 mgt1 strain (AID 161);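 note: 0% = growth of cultures given vehicle only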; conditions: S. cerevisiae sgs1 mgt1 strain, active compounds read high
Summary of the method: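 Growth of a repair-deficient yeast mutant was monitored after compound treatment and expressed as inhibition relative to vehicle-treated cultures.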

[4] = NCI Yeast Anticancer Drug Screen. Data for the cln2 rad14 strain (AID 165);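 note: 0% = growth equal to vehicle treated cultures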; conditions: S. cerevisiae cln2 rad14 strain, active compounds read high
Summary of the method: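 Growth inhibition, relative to vehicle-treated controls, is the read-out. The test organism is a yeast strain with defined genetic alterations, cln2 rad14.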

[5] = NCI Yeast Anticancer Drug Screen. Data for the bub3 strain (AID 167); conditions: S. cerevisiae bub3 mutant strain, active compounds read high
Summary of the method: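 Compounds were applied to a genetically altered yeast strain carrying a cell-cycle control defect. Growth inhibition was scored against vehicle-treated controls.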

[6] = NCI Yeast Anticancer Drug Screen. Data for the mlh1 rad18 strain (AID 175); conditions: S. cerevisiae mlh1 rad18 strain growth inhibition, active compounds read high
Summary of the method: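 Cells of a genetically altered yeast strain, deficient in DNA damage repair, were treated with compound. Their growth was then compared with that of vehicle-treated cultures to give inhibition.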

[7] = at 5.0 µM (retest, dose inferred, filed as 0.5)
[8] = at 50.0 µM (retest, dose inferred, filed as 5.0)

Measured: growth inhibition

CC1=Nc2ccccc2C1C(Cc1ccccc1N)c1c(C)[nH]c2ccccc12 (stereo not given)
inactive: [1]; [7] 15% | [2]; [7] 16% | [3]; [7] 11% | [4]; [7] 15% | [5]; [7] 7% | [6]; [7] 11%
active: [1]; [8] 97% | [1]; at 50.0 µM 95.6% | [2]; [8] 95% | [2]; at 50.0 µM 95.4% | [3]; [8] 90% | [3]; at 50.0 µM 88.8% | [4]; [8] 98% | [4]; at 50.0 µM 94.5% | [5]; [8] 95% | [5]; at 50.0 µM 89.6% | [6]; [8] 96% | [6]; at 50.0 µM 97%

CC(O[Si](C)(C)C(C)(C)C)C(=O)Sc1ccccn1 (stereo not given)
active: [1]; at 50.0 µM 95.3% | [2]; [8] 97% | [2]; at 50.0 µM 97.2% | [3]; at 50.0 µM 95.5% | [4]; [8] 84% | [4]; at 50.0 µM 85.9% | [5]; [8] 99% | [5]; at 50.0 µM 93.9% | [6]; at 50.0 µM 94.7%
inactive: [1]; [7] -1% | [1]; [8] 66% | [2]; [7] -9% | [3]; [7] -6% | [3]; [8] 54% | [4]; [7] -10% | [5]; [7] -6% | [6]; [7] -9% | [6]; [8] 48%

Cn1c(=O)c2c3oc(=O)cc(O)c3c(=O)n3c4ccccc4n(c1=O)c23
inactive: [1]; [7] 38% | [2]; [7] 29% | [2]; [8] 69% | [2]; at 50.0 µM 19.9% | [3]; [7] 35% | [3]; at 50.0 µM 45% | [4]; [7] 34% | [4]; [8] 45% | [4]; at 50.0 µM 42.5% | [5]; [7] 31% | [5]; at 50.0 µM 42.3% | [6]; [7] 53% | [6]; at 50.0 µM 42.1%
active: [1]; [8] 83% | [1]; at 50.0 µM 74.8% | [3]; [8] 86% | [5]; [8] 75% | [6]; [8] 92%

Clc1ccc2c(Cl)c3c(nc2c1)CCCC3
active: [1]; [8] 98% | [1]; at 50.0 µM 99% | [2]; [8] 99% | [2]; at 50.0 µM 99.5% | [3]; [8] 99% | [4]; [8] 99% | [4]; at 50.0 µM 99.3% | [5]; [8] 98% | [5]; at 50.0 µM 99.5% | [6]; [8] 94% | [6]; at 50.0 µM 99.2%
inactive: [1]; [7] -1% | [2]; [7] 2% | [3]; [7] 2% | [3]; at 50.0 µM 48.1% | [4]; [7] 0% | [5]; [7] 3% | [6]; [7] -5%

N#Cc1c(-c2ccc(Cl)cc2)c(-c2ccc(Cl)cc2)nn(CCOC(=O)CN)c1=O
inactive: [1]; [7] 18% | [1]; at 50.0 µM 40.5% | [2]; [7] 10% | [2]; at 50.0 µM 57% | [3]; [7] -27% | [3]; at 50.0 µM 45.6% | [4]; [7] 6% | [4]; at 50.0 µM 18.6% | [5]; [7] -16% | [5]; at 50.0 µM 35.1% | [6]; [7] 22%
active: [1]; [8] 94% | [2]; [8] 96% | [3]; [8] 89% | [4]; [8] 82% | [5]; [8] 86% | [6]; [8] 97% | [6]; at 50.0 µM 87%

Nc1nc(=O)[nH]c([O-])c1N=O.Nc1nc(=O)[nH]c([O-])c1N=O.[Ag+].[Ag+]
active: [1]; at 50.0 µM 96.8% | [2]; at 50.0 µM 98.7% | [3]; at 50.0 µM 92.9% | [4]; at 50.0 µM 98.8% | [5]; [7] 76% | [5]; at 50.0 µM 99.2% | [6]; at 50.0 µM 96.9%
inactive: [1]; [7] 37% | [1]; [8] -25% | [2]; [7] 44% | [2]; [8] -8% | [3]; [7] 63% | [3]; [8] -28% | [4]; [7] 28% | [4]; [8] -17% | [5]; [8] -28% | [6]; [7] 36% | [6]; [8] -21%

CCCCCCSc1nn(CCC#N)c(=O)[nH]c1=O
active: [1]; at 50.0 µM 96% | [2]; at 50.0 µM 93.5% | [3]; at 50.0 µM 91.5% | [4]; at 50.0 µM 78.5% | [5]; at 50.0 µM 74.8% | [6]; at 50.0 µM 96.7%
inactive: [1]; [7] -1% | [1]; [8] -36% | [2]; [7] 5% | [2]; [8] 36% | [3]; [7] 1% | [3]; [8] 40% | [4]; [7] 13% | [4]; [8] 10% | [5]; [7] 24% | [5]; [8] -6% | [6]; [7] 3% | [6]; [8] 21%

CC(Br)Cc1ccc2c(c1)OCO2 (stereo not given)
inactive: [1]; [7] 3% | [1]; [8] 0% | [1]; at 50.0 µM 1.15% | [2]; [7] 2% | [2]; [8] -2% | [2]; at 50.0 µM 44.5% | [3]; [7] 3% | [3]; [8] -3% | [3]; at 50.0 µM 19.8% | [4]; [7] 3% | [4]; [8] -1% | [4]; at 50.0 µM -3.8% | [5]; [7] -10% | [5]; [8] -14% | [5]; at 50.0 µM -28.5% | [6]; [7] -4% | [6]; [8] 1% | [6]; at 50.0 µM -12.4%

Cc1cc(Cl)ccc1C(=O)c1ccc2ccccc2c1C(=O)O
inactive: [1]; [7] 8% | [1]; [8] 44% | [2]; [7] -15% | [2]; [8] 49% | [3]; [7] 3% | [3]; [8] 54% | [4]; [7] -7% | [4]; [8] 65% | [5]; [7] -24% | [6]; [7] -36% | [6]; [8] 52%
active: [1]; at 50.0 µM 84% | [2]; at 50.0 µM 82.5% | [3]; at 50.0 µM 78% | [4]; at 50.0 µM 83.5% | [5]; [8] 87% | [5]; at 50.0 µM 82.4% | [6]; at 50.0 µM 78.8%

Cc1ccc2cc3ccccc3c(-c3ccccc3)c2c1
inactive: [1]; [7] 5% | [1]; [8] -3% | [1]; at 50.0 µM 10.6% | [2]; [7] -13% | [2]; [8] -29% | [2]; at 50.0 µM 12.9% | [3]; [7] 6% | [3]; [8] -61% | [3]; at 50.0 µM -9.35% | [4]; [7] 5% | [4]; [8] -16% | [4]; at 50.0 µM 37% | [5]; [7] -11% | [5]; [8] -12% | [5]; at 50.0 µM -1.15% | [6]; [7] -2% | [6]; [8] 0% | [6]; at 50.0 µM -5.65%
